The source of these data is PubChem BioAssay AID1645851 (National Center for Advancing Translational Sciences (NCATS), 2021).

Where “and” joins values, the source holds several entries; their conditions need not be identical. Equal entries are not always repeated. Screen size: about 140,000 compounds; about 1,200 (0.86%) were called active. The sample as a whole holds a higher share of actives than the screen did. Values without a mark were called inactive. No stated cut-off is given here; in the data, active means activity change below about -25%; inactive means the rest.
On the % scale 0 is the no-effect control and ±100 the full control effect.

Sequence of Inositol hexakisphosphate kinase 1 (Homo sapiens) (Q92551 whole entry, looked up): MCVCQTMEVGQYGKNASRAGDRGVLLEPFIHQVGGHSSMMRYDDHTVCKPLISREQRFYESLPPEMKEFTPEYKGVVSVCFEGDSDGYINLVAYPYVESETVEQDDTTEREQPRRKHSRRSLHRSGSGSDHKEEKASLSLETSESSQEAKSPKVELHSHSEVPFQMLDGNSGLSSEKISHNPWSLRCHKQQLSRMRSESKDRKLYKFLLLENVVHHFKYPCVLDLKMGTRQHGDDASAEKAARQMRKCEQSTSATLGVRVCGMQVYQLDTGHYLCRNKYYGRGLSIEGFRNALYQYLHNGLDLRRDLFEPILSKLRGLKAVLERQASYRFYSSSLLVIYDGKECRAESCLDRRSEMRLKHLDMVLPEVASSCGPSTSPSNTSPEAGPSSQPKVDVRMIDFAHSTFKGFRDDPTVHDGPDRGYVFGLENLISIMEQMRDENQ

This assay has as its target Inositol hexakisphosphate kinase 1 (Homo sapiens) (UniProt Q92551). Kind of assay: Primary qHTS assay for small molecule inhibitors of Inositol hexaphosphate kinase 1 (IP6K1). Further: series mostly up to about 58 µM. As to conditions: ADP-Glo luminescence, 2 h, hits give low values. The text has this:
Assay Provider: Huijun Wei, M.S., Ph.D. School of Medicine, Johns Hopkins University, Baltimore, MD Inositol hexakisphosphate kinases (IP6Ks) catalyze pyrophosphorylation of inositol hexakisphosphate (IP6) into inositol 5-diphospho-1,2,3,4,6-pentakisphosphate (IP7), which is involved in numerous areas of cell physiology including glucose homeostasis, blood coagulation and neurological development. Inhibition of IP6Ks may be effective for the treatment of Type II diabetes, thrombosis, and psychiatric disorders. We performed a quantitative high throughput screen (qHTS) of 158,410 compounds for IP6K1 inhibitors using ankinase activity ADP-Glo Max assay. […] Medicinal chemistry SAR efforts in three chemical series identified potent IP6K1 inhibitors, which were further validated in an orthogonal LC-MS IP7 analysis.
PROTOCOL TABLE SEQUENCE No. (e.g., 1, 2, 3, etc.); […] (e.g., Cells, Incubation, Reagent, etc.); VALUE and DESCRIPTION. 1. Reagent, 3 uL of 1.3 mM ATP and 130 uM IP6 mixture in assay buffer was dispensed to a white, 1536-well assay plate. 2. Compound, 23 nL of compounds of the top two doses (57.5 uM and 19.1 uM final concentration) of the libraries were dispensed into the mixture using the Kalypsis pintool. 3. Reagent, 1 uL of 2.4 uM IP6K1 was dispensed to the assay plates. 4. Incubation, 2 hr incubation at room temperature. 5. Reagent, 2 uL of ADP-Glo reagent was added to the wells. 6. Incubation, 1 hr incubation at room temperature. 7. Reagent, 4 uL or ADP-Glo substate was added to the wells. 8. Incubation, 45 min incubation at room temperature. 9. Detection, luminescence signal was detected using the ViewLux microplate imager (PerkinElmer).
Regarding `CCc1ccc(CN(C)C(=O)c2ccc3oc(-c4cccc(F)c4)nc3c2)nc1`, the activity change was 12.9%.
As to `CC(C)(C)OC(=O)N1CCC(c2c(C(=O)N3CCc4ccccc4C3)cnn2-c2ccc(F)cc2)CC1`, the activity change was -28.8% (active).
As for `Cc1cccc(C(=O)NCCC2CCN(C(=O)Nc3ccc(F)cc3F)CC2)c1`, the figure is -7.16%; as for `Cn1cc(C(=O)N2CCC(C(=O)N3CCCCCCNC(=O)CC3)CC2)cn1`, -7.37%.
For `CC(=O)Nc1cccc(C(=O)N2CCCN(c3cc(-c4ccc(Br)cc4)[nH]n3)CC2)c1`, the activity change is -10.1%.
As for `CCOC(=O)c1ccc(CSc2nnc3cc(C)c4ccccc4n23)cc1`, the figure is -36.2% (active).
Take `Cc1ccccc1C(=O)N1CCCC(C(=O)N2CCC(N3CCOC3=O)CC2)C1` (stereo not given): the activity change is -1.11%.
As for `N#CC1CCN(C(=O)c2ccc3nnc(Cc4ccco4)n3c2)CC1`, the figure is 2.16%; as for `O=C(c1ccc(Cl)cc1)N1CCCC(n2cc(-c3nc(-c4ccccc4)no3)nn2)C1` (stereo not given), 5.18%.
As for `Cc1cc(=O)n(CC(=O)NCCc2ccc(Cl)cc2)c(N2CCc3ccccc3C2)n1`, the figure is 19.5%; as for `CCN1c2cc(C(=O)NCc3ccccc3C(F)(F)F)ccc2C(=O)N2CCCCCC21` (stereo not given), -7.94%; as for `O=c1cc(-c2cccnc2)oc2c(-c3cccc(CO)c3)nccc12`, -18.5%.
On to `Cc1cccc(C)c1-c1nc(C(=O)N2CCN(c3ncccn3)CC2)n2ccccc12`, for which the activity change was 8.82% and 13.4%.
With `O=C(NCc1ccco1)C1c2ccccc2C(=O)N(C2CCCC2)C12CCCCC2` (stereo not given), the activity change was -8.07%.
As for `CCc1ccccc1N1C(=O)CN(S(=O)(=O)CC)CC1(C)C(=O)NC1CCCCC1` (stereo not given), the figure is -30.6% (active); as for `COc1cccc(Nc2n[nH]c(C(O)c3cccc(C(F)(F)F)c3)n2)c1` (stereo not given), -3.83%.
Take `COc1ccccc1NC(=O)c1cc(S(=O)(=O)NCCc2ccccc2)ccc1F`: the activity change is 14.4%.
As for `Cc1cccc(-n2ncc(C(=O)N3CCc4ccccc4C3)c2C2CCN(C(=O)OC(C)(C)C)CC2)c1`, the activity change was 32.7%.
On to `O=C(NCc1ccc(F)cc1)C1CCN(c2nccc(Nc3ccccc3F)n2)CC1`, for which the activity change was 18.1%.
As for `COc1ccc(-c2nc(CCNC(=O)c3ccc(Br)o3)cs2)cc1`, the figure is -32.8% (active); as for `CCOc1ccccc1C(=O)N1CCC(Oc2ncccc2C(=O)N(C)C)C1` (stereo not given), 17.8%; as for `Nc1nc2c(s1)C(c1ccccc1)CC(=O)N2` (stereo not given), -56.5% (active).
Turning to `CN(C)c1ccc(CN2CCC(N3Cc4ccccc4C3=O)CC2)cc1`, the activity change is -12.5%.
As for `Cc1ccccc1NC(=O)c1c(NC(=O)c2ccccc2F)sc2c1CCC(C)C2` (stereo not given), the figure is -11.5%.
As for `O=C(NC1CCN(Cc2ccccc2)CC1)c1ccc(Cn2c(=O)c3ccccc3n(Cc3cccc(F)c3)c2=O)cc1`, the figure is 6.69%.
With `COc1ccc(-c2onc(C)c2C)cc1S(=O)(=O)NCc1cccs1`, the activity change was 41.7%.
The result for `Cc1ccncc1C(=O)N1CCC2(CC1)CC(c1ccccc1)C(=O)N2C` (stereo not given) reads -28.9% (active); that for `COc1ccc(CNC(=O)[C@@H](C)C2CC[C@@]3(C)CC[C@H](NC(=O)c4ccc(C#N)cc4)[C@@H](C)[C@@H]3[C@H]2O)cc1` (stereo not given in full), -11.9%.
`CCc1ccccc1N1CC(c2nc3ccccc3n2CCCCOc2ccccc2)CC1=O` (stereo not given): the activity change is -28.8% (active).
The result for `O=C(OCc1ccccc1)N1CCOCC12CCN(Cc1ccncc1Cl)CC2` reads 13%; that for `CC(=O)Nc1ccc(S(=O)(=O)N[C@H]2CO[C@H]3[C@@H]2OC[C@@H]3n2nnnc2-c2ccc(N(C)C)cc2)cc1`, 2.63%.
The result for `O=C1CCN(C(=O)[C@H](Cc2ccccc2)NC(=O)NC2CCCCC2)CCCOCCN1` reads 9.58%.
Take `CN1C(=O)CC(c2ccccc2)C1=O` (stereo not given): the activity change is 10.2%.
Take `COc1ccc(-c2onc(C)c2C)cc1S(=O)(=O)NCCc1ccccc1`: the activity change is 17.3%.
Take `COc1ccc(-c2ccc3ncn(Cc4ccccc4)c(=O)c3n2)cc1OC`: the activity change is 7.2%.
The result for `N#CSc1cc(SC#N)c(N)nc1N` reads -42.8% (active); that for `Cc1ccc(CN2C(=O)[C@@H]3C[C@@H](O)CN3C3(CN(Cc4ccc(C(F)(F)F)cc4)C3)C2=O)o1`, -6.91%; that for `CCOC(=O)c1ccc(NC(=O)c2nc(SCc3ccc(F)cc3)ncc2Cl)cc1`, -10%.
As for `NC(=O)Cn1ccc2cc(OCC3CCN(C(=O)C4CCCC4)CC3)cnc21`, the figure is -2.13%; as for `CCn1c2ccccc2c2cc(CN3CCN(Cc4cccc(Cl)c4)CC3)ccc21`, -4.05%; as for `COc1ccc(Cn2c(=O)c(C(=O)N3CCN([S+](=O)([O-])c4c(C)noc4C)CC3)nc3cccnc32)cc1`, 10.5%.
As to `CCOC(=O)c1cc2c(=O)n3ccccc3nc2n(CC2CCCO2)c1=NC(=O)c1ccccc1F` (stereo not given), the activity change is -9.99%.
As for `CC[C@@]1(C(=O)O)C[C@H](C(=O)N(C)CC(=O)O)[C@H](c2ccc(OC)cc2)N1C`, the figure is 9.58%.
The result for `CCOC(=O)c1scc(-c2ccccc2)c1S(=O)(=O)Nc1ccccc1F` reads -14.6%; that for `CO[C@H]1C=CO[C@@]2(C)Oc3c(C)c(O)c4c(O)c(c(/C=N/N5CCN(C)CC5)c(O)c4c3C2=O)NC(=O)/C(C)=C\C=C[C@H](C)[C@H](O)[C@@H](C)[C@@H](O)[C@@H](C)[C@H](OC(C)=O)[C@@H]1C`, -33.1% (active); that for `COc1ccccc1N1CCCc2ncc(C(=O)N3CCCC[C@@H]3c3ccccc3)cc21`, -3.23%.
As for `COc1ccc(CNC(=O)c2noc(-c3ccc(F)cc3)n2)cc1`, the figure is 7.64%; as for `CCOc1ccccc1NC(=O)C1=C(C)Nc2ncnn2C1c1ccc(NC(C)=O)cc1` (stereo not given), -19.2%; as for `CC(C)(C)c1ccc(C(=O)Nc2cc(Cl)c(Br)cc2C(=O)O)cc1`, -35.3% (active).
In the case of `CCOC(=O)c1ccc(NC(=O)c2c(NCc3cccs3)sc3c2CCCC3)cc1`, the activity change was -31.3% (active).
The result for `COc1ccc(C(=O)N2CCCC2C(=O)N2CCCC2c2nc3ccncc3[nH]2)cc1` (stereo not given) reads 15.6%; that for `O=C(NCc1ccccc1)c1ccc2nc(-c3ccnc(Cl)c3)oc2c1`, -0.193%; that for `C=CCCC(=O)N1CCC2(CCCN(Cc3cccc(F)c3F)C2=O)C1` (stereo not given), -2.13%.
The result for `C(=C\c1ccccc1)/CN1CCN(c2nccc(-c3cccnc3)n2)CC1` reads -36.7% (active).
In the case of `COC(=O)c1ccc(CO[C@H]2CCC=C3C[C@@H](O)CC[C@@]32C)cc1`, the activity change was 17.7%.
As for `CCOC(=O)c1ccc(NC(=O)CCS(=O)(=O)c2ccc3c(c2)oc(=O)n3C)cc1`, the figure is 9.62%; as for `COc1ccccc1-c1cc(-c2cn[nH]c2)c2onc(C)c2n1`, -25.3% (active); as for `CCOc1ccccc1CNC(=O)C1CCCN(S(=O)(=O)c2ccc3c(ccn3C)c2)C1` (stereo not given), -3.08%.
As for `Cn1ncc2c(C(=O)NCc3ccc(Cl)cc3)cc(-c3ccc(F)cc3)nc21`, the figure is 11.6%; as for `CC1(c2ccccc2)N(Cc2ccccc2F)C(=O)OC12CCN(Cc1cccc(O)c1)CC2` (stereo not given), -6.41%.
The result for `COc1ccccc1-c1cc(-c2cccc([S+](C)(=O)[O-])c2)c2onc(C)c2n1` reads 2.9%; that for `O=C(Nc1cccc(-c2nc3ccccc3o2)c1)c1cccc(Br)c1`, 18.7%.
Take `COc1ccc(Nc2ccnc(N3CCCC(C(=O)NCc4ccc(C(F)(F)F)cc4)C3)n2)cc1` (stereo not given): the activity change was -7.37%.
Turning to `CCOc1ccc(N2CC(c3nc4ccccc4n3CCOc3ccc(OC)cc3)CC2=O)cc1` (stereo not given), the activity change was -11.8%.
As for `Cc1ccccc1C(=O)N1CCCC(C(=O)N2CCC(c3ccccc3)CC2)C1` (stereo not given), the figure is -2.33%; as for `CCOC(=O)c1ccc(NC(=O)CCS(=O)(=O)c2ccc(C)cc2)cc1`, -30% (active).
Regarding `O=C(NC1CCN(c2nccc(Nc3ccccc3Cl)n2)CC1)c1ccccn1`, the activity change was 0.678%.
As for `O=[S+]([O-])(c1ccccc1)N1CC2(COCCN(Cc3cc(F)ccc3F)C2)C1`, the figure is 8.88%; as for `N#Cc1ccc(C(=O)Nc2ccc([C@H]3OCC(=O)N(Cc4cccnc4)[C@@H]3CO)cc2)cc1`, -3.68%.
`Cc1nn(-c2ccccc2)c2c1C(C)N(C1CCN(C(=O)C(C)C)CC1)C2=O` (stereo not given): the activity change was 2.6%.
On to `COC(=O)[C@H](NC(=O)C1=C[C@@H](NC(=O)CS(=O)(=O)c2ccccc2)[C@@H](O)[C@H](O)C1)C(C)C`, for which the activity change is 22%.
In the case of `CN1C[C@H](NS(C)(=O)=O)CCC[C@@H](C(=O)N(C)Cc2cccnc2)CC1=O`, the activity change was 5.58%.
Take `O=C(Nc1ccc(F)cc1)c1nc2cccnc2n(Cc2ccccc2)c1=O`: the activity change was 14.3%.
The result for `COc1ccc(-c2nc(-c3ccccc3)nc3c2CN(C(=O)c2ccc(C)cc2)CC3)cc1` reads 6.25%.
The result for `O=C(C1CC1)N1CCC(N2CC(OCC3CC3)C23CCOCC3)CC1` (stereo not given) reads -1.99%; that for `O=c1cc(N2CCOCC2)oc2c(Nc3cccc(Cl)c3)nccc12`, -31% (active); that for `COc1ccc(-c2ccc3ncc(Nc4cc(F)cc(N5CCOCC5)c4)n3n2)cn1`, -29.7% (active).
With `COC(=O)[C@H](NC(=O)[C@@H]1C[C@H](NC(=O)Nc2ccc(F)cc2F)CN1C(C)=O)C(C)C`, the activity change is -6.82%.
Take `Cc1ccc(-c2nnc3ccc(-c4ccoc4)nn23)nc1`: the activity change is -36.1% (active).
For `CCOc1ccccc1NC(=O)CN1C(=O)C(c2ccccc2)=NC12CCCC2`, the activity change was 7.82%.
As to `COc1ccc(Nc2cnc3ccc(-c4ccc(OC)nc4)nn23)cc1`, the activity change is -13.5%.
Regarding `COc1ccc(OCC2CN(Cc3cccc(F)c3)[S+](=O)([O-])c3cccnc3O2)cc1` (stereo not given), the activity change is 0.413%.
As for `O=C(Nc1cccnc1)[C@@H]1C[C@@H](c2ccc(F)cc2)N([S+](=O)([O-])c2ccccc2)C1`, the figure is 19.9%.
In the case of `Cc1ccc(Cl)cc1NC(=O)CN1C(=O)NC(c2ccc(Cl)cc2)C2=C1COC2=O` (stereo not given), the activity change was -3.73%.
On to `O=C(NCc1ccccc1)c1c(-c2ccccc2)cc(=O)n2c1CCCC2`, for which the activity change was 5.1%.
